Source: PubChem BioAssay (NCATS)
Results filed as inconclusive are left out. Activity calls are given as the source filed them. Unless noted, calls follow the shape of the dose curve; as a rule, active = well fitted curve in the direction sought with a large enough effect; inconclusive = small, poorly fitted or top-dose-only effect, or another doubt; inactive = no such curve, though single readings can be large; an effect the other way counts as inactive or inconclusive.

Columns and labels:
[1] = qHTS assay for small molecule activators of the p53 signaling pathway (AID 651743; active = well fitted activation curve with a large enough effect in the signal ratio, not every such curve was filed as active; the % refers to the signal ratio; also: % of control where 0% means no effect); details: HCT-116 p53RE-bla, beta-lactamase FRET ratio, 16 h; activation: stronger effect = higher value
In short: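 Cell-based beta-lactamase reporter (p53 response elements, HCT-116 background). After a 5-hour preincubation, cells received compound for 16 hours at 37 C; substrate development ran 2 hours at room temperature.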

[2] = qHTS assay for small molecule activators of the nuclear factor-kappa B (NF-kB) signaling pathway (AID 651749; active = well fitted activation curve with a large enough effect in the signal ratio; the % refers to the signal ratio; also: % of control where 0% means no effect); details: NF-kB-bla ME-180 cells, beta-lactamase FRET ratio, 16 h; stronger effect = higher value
In short: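 Screening used 2,000 ME-180 reporter cells per well exposed to pinned compound (23 nL) or DMSO; after 16 hr at 37C, beta-lactamase expression under NF-kB control was assessed through FRET.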

[3] = qHTS assay for small molecule disruptors of the mitochondrial membrane potential - 1 hr assay (AID 651754; calls by dose curve; also: % is scaled to controls: 0 for no effect and ±100 for the full control effect; nearly all actives have a fitted effect of over 35% in size)
In short: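 HepG2 cells, attached overnight, were exposed to compound for 1 hr at 37C, then stained 30 min with a potentiometric dye. Ratio of red aggregate (590nm) to green monomer (535nm) fluorescence reports membrane potential; collapse shifts signal toward green.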

[4] = qHTS assay for small molecule disruptors of the mitochondrial membrane potential - 5 hr assay (AID 651755; calls by dose curve; also: % is scaled to controls: 0 for no effect and ±100 for the full control effect; nearly all actives have a fitted effect of over 40% in size)
In short: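 HepG2 cells, attached overnight at 37C, were exposed to compound or DMSO for 5 hr at 37C, 5% CO2. Mito-MPS dye was then added for 30 min, and fluorescence read at 490/535 nm (monomers) and 540/590 nm (aggregates).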

[5] = biological target: Tumor necrosis factor (Homo sapiens) (UniProt P01375); assay: qHTS assay to identify small molecules that stimulate Tumor Necrosis Factor-alpha (TNF-alpha) secretion (AID 651757; active = well fitted curve in the direction sought with a large enough effect in the signal ratio; the % refers to the signal ratio; also: potency is read from the fitted curve at half-maximal effect)
Tumor necrosis factor (Homo sapiens), sequence (P01375 whole entry, looked up): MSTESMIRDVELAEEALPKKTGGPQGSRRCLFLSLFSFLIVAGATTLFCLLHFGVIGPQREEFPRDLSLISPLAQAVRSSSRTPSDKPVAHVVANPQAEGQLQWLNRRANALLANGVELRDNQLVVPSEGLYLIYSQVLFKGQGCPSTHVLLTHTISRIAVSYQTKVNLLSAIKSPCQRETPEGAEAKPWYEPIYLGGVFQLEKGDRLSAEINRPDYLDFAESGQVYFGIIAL
In short: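 THP-1 cells (3000/well) exposed to compounds 17 hrs at 37 C. Secreted TNF-alpha detected by HTRF with cryptate- and XL665-labeled anti-TNF-alpha antibodies after 3 hr at room temperature.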

[6] = qHTS assay for environmental chemicals that activate the Aryl hydrocarbon Receptor (AhR) signaling pathway (AID 651777); details: 1A2-DRE human hepatoma cells, luciferase, 24 h; activation: stronger effect = higher value; also: % of control where 0% means no effect; nearly all actives have a fitted effect of over 15% in size
In short: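 Reporter gene assay: hepatoma cells with DRE/CYP1A2-luciferase, 24 hr compound incubation at 37 C, 5% CO2, luminescence after One-Glo (30 min, RT).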

[7] = biological target: Peroxisome proliferator-activated receptor alpha (Homo sapiens) (UniProt Q07869); assay: qHTS assay for small molecule agonists of the peroxisome proliferator-activated receptor alpha (PPARalpha) signaling pathway (AID 651778); details: PathHunter PPARalpha complementation, chemiluminescence, 6 h; stronger effect = higher value; also: % of control where 0% means no effect
Peroxisome proliferator-activated receptor alpha (Homo sapiens), sequence (Q07869 whole entry, looked up): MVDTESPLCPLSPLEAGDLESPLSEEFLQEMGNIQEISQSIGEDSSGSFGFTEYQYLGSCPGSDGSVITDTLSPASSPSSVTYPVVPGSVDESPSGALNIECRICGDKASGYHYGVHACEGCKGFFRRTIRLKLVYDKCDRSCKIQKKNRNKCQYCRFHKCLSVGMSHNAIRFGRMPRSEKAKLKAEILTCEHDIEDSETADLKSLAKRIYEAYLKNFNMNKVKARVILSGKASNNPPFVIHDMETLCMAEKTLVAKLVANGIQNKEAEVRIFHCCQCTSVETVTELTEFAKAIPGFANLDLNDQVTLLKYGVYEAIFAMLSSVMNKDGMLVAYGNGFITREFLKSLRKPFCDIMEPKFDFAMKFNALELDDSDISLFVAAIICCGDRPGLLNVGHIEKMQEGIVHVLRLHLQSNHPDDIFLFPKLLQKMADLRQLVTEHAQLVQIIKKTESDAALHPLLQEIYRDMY
In short: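 Cells plated at 2,000/well and held overnight at 37 C, 5% CO2, then compound added by pin tool for 6 hr; after PathHunter detection reagent and 60 min at room temperature, chemiluminescence from enzyme complementation was read.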

[8] = qHTS assay for small molecule agonists of the antioxidant response element (ARE) signaling pathway measured by Nrf2-dependant transcriptional activity (AID 720636; active = well fitted curve in the direction sought with a large enough effect in the repeat runs; an effect the other way counts as inactive or inconclusive;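 also: HepG2 cells with an ARE-driven luciferase reporter; % of control where 0% means no effect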)
In short: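 Nrf2-dependent transcription is measured in ARE-luc HepG2 cells: compound is applied for 16 hr at 37 C after a 6 hr attachment period, and luciferase activity is quantified by luminescence using ONE-Glo.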

[9] = qHTS assay for small molecule antagonists of the retinoid-related orphan receptor gamma (ROR-gamma) signaling pathway - cell viability counter screen (AID 720652; active = well fitted curve in the direction sought with a large enough effect in the repeat runs; an effect the other way counts as inactive or inconclusive;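 also: CHO reporter cells with doxycycline-induced ROR-gamma expression; compound exposure lasted 16 hr before ATP read; % is scaled to controls: 0 for no effect and ±100 for the full control effect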)
In short: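 CHO cells carrying TET-inducible ROR and RORE-luciferase reporter, plated 5 hr, then dosed with compound plus doxycycline. After 16 hr at 37 C, viability read as intracellular ATP by CellTiter-Glo luminescence.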

[10] = qHTS assay for small molecule agonists of the antioxidant response element (ARE) signaling pathway measured by Nrf2-dependant transcriptional activity - cell viability counter screen (AID 720653; active = well fitted curve in the direction sought with a large enough effect in the repeat runs; an effect the other way counts as inactive or inconclusive; also: % is scaled to controls: 0 for no effect and ±100 for the full control effect); details: ARE-bla HepG2 viability, CellTiter-Glo ATP luminescence, 16 h; stronger effect = lower value
In short: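 ARE-bla HepG2 cells (2,000/well) rested 5 hrs at 37C/5% CO2, then exposed to compounds in DMSO for 16 hrs. Viability was read in the same wells as intracellular ATP by luminescence, 30 min at room temperature after reagent addition.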

[11] = qHTS assay for cell viability of HEK293 cells (AID 743288); details: ATP luminescence (CellTiter-Glo), 18 h, stronger effect = lower value; also: % is scaled to controls: 0 for no effect and ±100 for the full control effect; nearly all actives have a fitted effect of over 50% in size
In short: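 Parental HEK293 cells were seeded at 2,000 cells/well, rested at least 5 h at 37 C, then exposed to compounds in DMSO for 18 h at 37 C. Viability was read as ATP-dependent luciferase luminescence after 30 min at room temperature.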

[12] = qHTS assay for cell viability of the p53RE-bla HCT-116 cell line (AID 743292); also: % is scaled to controls: 0 for no effect and ±100 for the full control effect; nearly all actives have a fitted effect of over 55% in size
In short: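 ATP-based luminescence, 16 h compound exposure at 37 C, p53RE-bla HCT-116 cells at 4,000/well.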

[13] = qHTS to identify inhibitors of the type 1 interferon - major histocompatibility complex class I in skeletal muscle: primary screen against the NCATS Mechanism Interrogation Plate v5.0 (MIPE) Libary (AID 1347411);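 also: plate controls were vehicle for no effect and reference inhibitor for full effect; nearly all actives have a fitted effect of over 65% in size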
In short: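 Immortalized human myoblasts (C25cl48) with HiBit knocked into endogenous HLA-B*08:01 were stimulated with 4 ng/ml IFN-beta and given compounds in 11-point 1:3 titration from 46 uM. After 24 h at 37 C, lytic HiBiT luminescence was read.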

[14] = Primary qHTS for inhibitors of nuclear receptor binding SET domain protein 2 (NSD2) in an isogenic RCH-ACV NSD2 p.E1099K mutant (9B) (AID 1645876); also: % is scaled to controls: 0 for no effect and ±100 for the full control effect; nearly all actives have a fitted effect of over 70% in size
[15] = Primary qHTS for inhibitors of nuclear receptor binding SET domain protein 2 (NSD2) in an RCH-ACV wild type WT cells (2C) (AID 1645877); also: % is scaled to controls: 0 for no effect and ±100 for the full control effect; nearly all actives have a fitted effect of over 70% in size
[16] = biological target: Phospholipid hydroperoxide glutathione peroxidase GPX4 (Homo sapiens) (UniProt P36969); assay: Primary qHTS Assay for Inhibitors of Recombinant Selenoprotein Glutathione Peroxidase 4 (GPX4) (AID 1845192); details: outcome: dose series up to 50 µM unless noted; also: % is scaled to controls: 0 for no effect and ±100 for the full control effect; nearly all actives have a fitted effect of over 65% in size
Phospholipid hydroperoxide glutathione peroxidase GPX4 (Homo sapiens), sequence (P36969 whole entry, looked up): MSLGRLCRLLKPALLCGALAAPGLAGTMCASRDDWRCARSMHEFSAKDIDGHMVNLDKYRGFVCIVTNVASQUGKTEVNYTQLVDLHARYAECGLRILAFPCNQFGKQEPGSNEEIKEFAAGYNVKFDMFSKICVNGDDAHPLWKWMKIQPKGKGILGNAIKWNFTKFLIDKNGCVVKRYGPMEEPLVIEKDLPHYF
In short: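 GR-coupled readout: 100 nM GR, 1 mM GSH, 0.5 mM NADPH; NADPH fluorescence (ex 340/em 450 nm) read at t=0 and after 15 min RT. GPX4 200 nM, preincubated 30 min with compound; substrate 0.5 mM CHP.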

[17] = qHTS drug screen for cell cycle checkpoint inhibitors in PARPi-resistant BRCA-mutant ovarian cancer cell lines. (AID 1963452; calls by dose curve); details: PEO1/OlaR viability, CellTiter-Glo luminescence, 96 h, stronger effect = lower value
In short: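 PEO1, PEO4 and PEO1/OlaR ovarian cancer cells, 600 per well, exposed 96 h at 37C to a dilution series. Viability read by CellTiter-Glo luminescence, normalized to DMSO and empty wells; activity summarized as Z-AUC.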

[18] = qHTS profiling for inhibitors of Plasmodium falciparum proliferation (AID 504749);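 also: 0% = DMSO vehicle and full inhibition = artemisinin control; nearly all actives have a fitted effect of over 60% in size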; details: P. falciparum in erythrocytes, SYBR Green DNA, 72 h; at 28.7 µM (top of the series); parasite line A
In short: (§1)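 Parasite proliferation within erythrocytes, 72 h exposure. Endpoint: SYBR Green I fluorescence after overnight lysis at room temperature. Controls: 0.29 uM artemisinin, DMSO.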

7G8 = assay: as above; details: P. falciparum in erythrocytes, SYBR Green DNA, 72 h; series mostly up to 28.7 µM
In short: as §1

AA1029 = assay: as above; details: P. falciparum in erythrocytes, SYBR Green DNA, 72 h; series mostly up to 28.7 µM
In short: as §1

AS120 = assay: as above; details: P. falciparum in erythrocytes, SYBR Green DNA, 72 h; series mostly up to 28.7 µM
In short: as §1

ATS189 = assay: as above; details: P. falciparum in erythrocytes, SYBR Green DNA, 72 h; series mostly up to 28.7 µM
In short: as §1

ATS95 = assay: as above; details: P. falciparum in erythrocytes, SYBR Green DNA, 72 h; series mostly up to 28.7 µM
In short: as §1

C2A = assay: as above; details: P. falciparum in erythrocytes, SYBR Green DNA, 72 h; series mostly up to 28.7 µM
In short: as §1

CP185 = assay: as above; details: P. falciparum in erythrocytes, SYBR Green DNA, 72 h; series mostly up to 28.7 µM
In short: as §1

CP191 = assay: as above; details: P. falciparum in erythrocytes, SYBR Green DNA, 72 h; series mostly up to 28.7 µM
In short: as §1

CP192 = assay: as above; details: P. falciparum in erythrocytes, SYBR Green DNA, 72 h; series mostly up to 28.7 µM
In short: as §1

CP194 = assay: as above; details: P. falciparum in erythrocytes, SYBR Green DNA, 72 h; series mostly up to 28.7 µM
In short: as §1

CP201 = assay: as above; details: P. falciparum in erythrocytes, SYBR Green DNA, 72 h; series mostly up to 28.7 µM
In short: as §1

CP203 = assay: as above; details: P. falciparum in erythrocytes, SYBR Green DNA, 72 h; series mostly up to 28.7 µM
In short: as §1

CP211 = assay: as above; details: P. falciparum in erythrocytes, SYBR Green DNA, 72 h; series mostly up to 28.7 µM
In short: as §1

CP217 = assay: as above; details: P. falciparum in erythrocytes, SYBR Green DNA, 72 h; series mostly up to 28.7 µM
In short: as §1

CP237 = assay: as above; details: P. falciparum in erythrocytes, SYBR Green DNA, 72 h; series mostly up to 28.7 µM
In short: as §1

CP238 = assay: as above; details: P. falciparum in erythrocytes, SYBR Green DNA, 72 h; series mostly up to 28.7 µM
In short: as §1

CP247 = assay: as above; details: P. falciparum in erythrocytes, SYBR Green DNA, 72 h; series mostly up to 28.7 µM
In short: as §1

CP250 = assay: as above; details: P. falciparum in erythrocytes, SYBR Green DNA, 72 h; series mostly up to 28.7 µM
In short: as §1

C[C@@H]1[C@H](O)[C@@H](C)/C=C/C=C/C=C/C=C/C=C/C=C/C=C/[C@H](O[C@@H]2O[C@H](C)[C@@H](O)[C@H](N)[C@@H]2O)C[C@@H]2O[C@](O)(C[C@@H](O)C[C@@H](O)[C@H](O)CC[C@@H](O)C[C@@H](O)CC(=O)O[C@H]1C)C[C@H](O)[C@H]2C(=O)O
inactive: activation [1] 0.804% | activation [2] -0.187% | Potency [3] | Potency [4] | activation [6] 0.282% | max response [7] 6.84% | outcome [8] | outcome [9] | max response [10] -15.2% | max response [11] -1.04% | Potency [12] | Potency [13] | Potency [14] | Potency [15] | Potency [16] | Z-AUC [17] 1.47 | activity, negative = inhibition [18] -1.42% | Potency (7G8) | Potency (AA1029) | Potency (AS120) | Potency (ATS189) | Potency (ATS95) | Potency (C2A) | Potency (CP185) | Potency (CP191) | Potency (CP192) | Potency (CP194) | Potency (CP201) | Potency (CP203) | Potency (CP211) | Potency (CP217) | Potency (CP237) | Potency (CP238) | Potency (CP247) | Potency (CP250)
1.65: Z-AUC ([17]; measured here: PEO1 parental Z-AUC)
active: Potency [5] 42.2 µM
1.61: Z-AUC ([17]; measured here: PEO4 Z-AUC)
